Results reported in PubChem BioAssay (NCI).
Compounds without any hit were thinned out: in the full panel of roughly 79,000, 15% have a hit. Activity calls are given as the source filed them. Rule as the data show it: active = growth inhibition above about 70%; inactive = the rest.

Tests used:
[1] = NCI Yeast Anticancer Drug Screen. Data for the mec2-1 strain (AID 157); conditions: S. cerevisiae mec2-1 strain, hits give high values
Outline: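 Cells of the genetically defined mec2-1 yeast strain are incubated with test compound. Inhibition of growth is calculated against vehicle-treated controls.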

[2] = NCI Yeast Anticancer Drug Screen. Data for the rad14 strain (AID 159);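 also: 0% = growth of vehicle-treated control cultures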; conditions: S. cerevisiae rad14 strain growth inhibition, hits give high values
Outline: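 DNA repair-defective yeast, compound-exposed; % growth inhibition derived by comparison with vehicle-treated controls.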

[3] = NCI Yeast Anticancer Drug Screen. Data for the sgs1 mgt1 strain (AID 161);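 also: 0% = growth of cultures given vehicle only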; conditions: S. cerevisiae sgs1 mgt1 strain, hits give high values
Outline: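 Mutant yeast exposed to compound; growth scored against vehicle-only wells.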

[4] = NCI Yeast Anticancer Drug Screen. Data for the CLN2oe strain (AID 163);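 also: 0% = growth of vehicle-only control cultures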; conditions: S. cerevisiae CLN2oe strain, hits give high values
Outline: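 Strain altered in cell-cycle control, incubated with compound; growth compared to solvent-treated controls.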

[5] = NCI Yeast Anticancer Drug Screen. Data for the cln2 rad14 strain (AID 165);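 also: 0% = growth equal to vehicle treated cultures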; conditions: S. cerevisiae cln2 rad14 strain, hits give high values
Outline: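 The screen exposed genetically defined yeast (cln2 rad14) to test compounds and scored growth inhibition relative to vehicle-treated controls.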

[6] = NCI Yeast Anticancer Drug Screen. Data for the bub3 strain (AID 167); conditions: S. cerevisiae bub3 mutant strain, hits give high values
Outline: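 In this screen, a yeast mutant lacking normal mitotic checkpoint function is challenged with compound. Relative growth versus vehicle gives the inhibition value.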

[7] = NCI Yeast Anticancer Drug Screen. Data for the wt2 strain (AID 169);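 also: 0% = growth of vehicle-treated yeast cultures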; conditions: S. cerevisiae wt2 strain growth inhibition, hits give high values
Outline: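 Steps: yeast strain treated with compound; growth recorded; inhibition calculated relative to cultures given vehicle alone.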

[8] = NCI Yeast Anticancer Drug Screen. Data for the mlh1 strain (AID 171);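 also: 0% = growth of vehicle-treated control cultures of the same strain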; conditions: S. cerevisiae mlh1 strain growth inhibition, hits give high values
Outline: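 Yeast screen: mutant strain plus compound, growth scored against vehicle control wells.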

[9] = NCI Yeast Anticancer Drug Screen. Data for the sgs1 strain (AID 173);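 also: 0% = growth of vehicle-only control cultures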; conditions: S. cerevisiae sgs1 mutant, hits give high values
Outline: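 Inhibition of yeast growth served as the measure. The mutant strain was treated with each compound, and growth was normalised to cultures receiving vehicle alone.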

[10] = NCI Yeast Anticancer Drug Screen. Data for the mlh1 rad18 strain (AID 175); conditions: S. cerevisiae mlh1 rad18 strain growth inhibition, hits give high values
Outline: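 Compound-treated yeast growth, normalised to vehicle controls. Strain bears defined DNA repair mutations.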

[11] = NCI Yeast Anticancer Drug Screen. Data for the rad18 strain (AID 177); conditions: S. cerevisiae rad18 mutant growth inhibition, hits give high values
Outline: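 Inhibition values reflect reduced yeast growth compared with vehicle-treated controls, using a strain engineered with a DNA damage repair defect.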

[12] = NCI Yeast Anticancer Drug Screen. Data for the rad52 strain (AID 147);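 also: 0% = growth of vehicle-treated control cultures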; conditions: S. cerevisiae rad52 mutant growth inhibition, hits give high values
Outline: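 Genetically altered yeast (DNA damage repair defect) treated with compound; inhibition calculated relative to vehicle.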

[13] = NCI Yeast Anticancer Drug Screen. Data for the wt1 strain (AID 149);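 also: 0% = growth of vehicle-treated wt1 cultures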; conditions: S. cerevisiae wt1 strain (SPY 50644) growth inhibition, hits give high values
Outline: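 wt1 strain grown with compound or vehicle; inhibition taken from the growth difference.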

[14] = NCI Yeast Anticancer Drug Screen. Data for the rad50EPP+ strain (AID 151);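 also: 0% = growth of vehicle-treated control cultures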; conditions: S. cerevisiae rad50 mutant strain, hits give high values
Outline: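 Strain rad50EPP+; compound exposure; % growth inhibition vs vehicle.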

[15] = NCI Yeast Anticancer Drug Screen. Data for the mgt1 strain (AID 153); conditions: S. cerevisiae mgt1 mutant growth inhibition, hits give high values
Outline: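 Read-out: yeast growth inhibition vs vehicle control. Strain mgt1, drawn from a panel altered in DNA damage repair or cell cycle control.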

[16] = NCI Yeast Anticancer Drug Screen. Data for the rad50 strain (AID 155);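 also: 0% = growth of vehicle-only cultures of the same strain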; conditions: S. cerevisiae rad50 strain growth inhibition, hits give high values
Outline: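 DNA repair mutant yeast, compound exposure, growth read-out; inhibition is taken relative to vehicle.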

[17] = at 5.0 µM (retest, dose inferred, filed as 0.5)
[18] = at 50.0 µM (retest, dose inferred, filed as 5.0)

Measured: growth inhibition

O=C1C=C(Br)C(=O)c2ccccc21
active: [1]; at 11.0 µM 97% | [1]; at 33.0 µM 99% | [1]; [18] 99% | [1]; at 50.0 µM 99.2% | [1]; at 100.0 µM 99% | [2]; at 11.0 µM 98% | [2]; at 33.0 µM 99% | [2]; at 100.0 µM 99% | [3]; [18] 99% | [3]; at 50.0 µM 99.2% | [4]; at 33.0 µM 99% | [4]; at 100.0 µM 99% | [5]; [18] 99% | [5]; at 50.0 µM 99.1% | [6]; [17] 86% | [6]; at 11.0 µM 99% | [6]; at 33.0 µM 99% | [6]; [18] 99% | [6]; at 50.0 µM 99% | [6]; at 100.0 µM 99% | [7]; at 11.0 µM 90% | [7]; at 33.0 µM 99% | [7]; at 100.0 µM 99% | [8]; at 11.0 µM 98% | [8]; at 33.0 µM 99% | [8]; at 100.0 µM 99% | [9]; at 11.0 µM 93% | [9]; at 33.0 µM 99% | [9]; at 100.0 µM 99% | [10]; [18] 99% | [10]; at 50.0 µM 99.1% | [11]; at 11.0 µM 82% | [11]; at 33.0 µM 99% | [11]; at 100.0 µM 98%
inactive: [1]; [17] 39% | [2]; at 1.2 µM 10% | [2]; at 3.7 µM 24% | [3]; [17] 57% | [4]; at 1.2 µM 5% | [4]; at 3.7 µM 9% | [4]; at 11.0 µM 47% | [5]; [17] 5% | [6]; at 1.2 µM 22% | [6]; at 3.7 µM 44% | [7]; at 1.2 µM 13% | [7]; at 3.7 µM 28% | [8]; at 1.2 µM 8% | [8]; at 3.7 µM 11% | [9]; at 1.2 µM 8% | [9]; at 3.7 µM 19% | [10]; [17] 53% | [11]; at 1.2 µM 5% | [11]; at 3.7 µM 11%

ClCCCOc1c(Cl)cc(Cl)cc1Cl
inactive: [12]; at 1.2 µM -2% | [12]; at 3.7 µM 2% | [12]; at 11.0 µM 5% | [12]; at 33.0 µM -3% | [12]; at 100.0 µM 10% | [13]; at 1.2 µM -1% | [13]; at 3.7 µM -2% | [13]; at 11.0 µM -3% | [13]; at 33.0 µM -5% | [13]; at 100.0 µM -1% | [14]; at 1.2 µM -4% | [14]; at 3.7 µM 4% | [14]; at 11.0 µM 13% | [14]; at 33.0 µM 10% | [14]; at 100.0 µM 32% | [15]; at 1.2 µM 0% | [15]; at 3.7 µM -1% | [15]; at 11.0 µM -2% | [15]; at 33.0 µM -1% | [15]; at 100.0 µM 1% | [16]; at 1.2 µM -2% | [16]; at 3.7 µM 4% | [16]; [17] 1% | [16]; at 11.0 µM 5% | [16]; at 33.0 µM 0% | [16]; [18] 13% | [16]; at 50.0 µM -7.15% | [16]; at 100.0 µM 10% | [1]; at 1.2 µM -2% | [1]; at 3.7 µM -2% | [1]; [17] -27% | [1]; at 11.0 µM -2% | [1]; at 33.0 µM -1% | [1]; [18] -12% | [1]; at 50.0 µM 8.65% | [1]; at 100.0 µM 1% | [2]; at 1.2 µM -4% | [2]; at 3.7 µM 2% | [2]; at 11.0 µM 5% | [2]; at 33.0 µM 1% | [2]; at 100.0 µM 13% | [3]; [17] 17% | [3]; [18] 15% | [3]; at 50.0 µM -2.55% | [4]; at 1.2 µM 1% | [4]; at 3.7 µM 0% | [4]; at 11.0 µM 0% | [4]; at 33.0 µM 1% | [4]; at 100.0 µM 5% | [5]; [17] 16% | [5]; [18] 25% | [5]; at 50.0 µM 29.6% | [6]; at 1.2 µM 0% | [6]; at 3.7 µM 1% | [6]; [17] 14% | [6]; at 11.0 µM -2% | [6]; at 33.0 µM -1% | [6]; [18] 13% | [6]; at 50.0 µM 0.6% | [6]; at 100.0 µM 0% | [7]; at 1.2 µM -7% | [7]; at 3.7 µM 1% | [7]; at 11.0 µM -7% | [7]; at 33.0 µM -2% | [7]; at 100.0 µM -8% | [8]; at 1.2 µM -2% | [8]; at 3.7 µM 0% | [8]; at 11.0 µM 3% | [8]; at 33.0 µM -1% | [8]; at 100.0 µM 9% | [9]; at 1.2 µM -15% | [9]; at 3.7 µM -22% | [9]; at 11.0 µM -21% | [9]; at 33.0 µM -5% | [9]; at 100.0 µM 10% | [10]; [17] 15% | [10]; [18] 60% | [10]; at 50.0 µM 27.1% | [11]; at 1.2 µM -4% | [11]; at 3.7 µM 12% | [11]; at 11.0 µM 12% | [11]; at 33.0 µM -2% | [11]; at 100.0 µM 6%
